SARS PLpro yeast = qHTS of Yeast-based Assay for SARS-CoV PLP | S. cerevisiae expressing SARS-CoV PLpro, growth rescue | Potency, µM (series often up to 32.9 µM), for the others: at the highest dose activity, positive = growth rescue, actives largely listed as activators | 0.19% of 330,000 active | AID 485353, 2010; calls by dose curve; further: potency means the concentration at half of the fitted maximal effect; 0% is about no effect; nearly all actives have a fitted effect of over 55% in size
CHX counter = Cycloheximide Counterscreen for Small Molecule Inhibitors of Shiga Toxin; cell reporter, cycloheximide protein synthesis inhibition counterscreen; max response, %; 12% of 300,000 active; in the data active means max response mostly above about 13%, no sharp cut-off; inactive means mostly below about 14%; further: read at 38.3 µM for the half of the compounds with a filed dose; 0% is about no effect
AmpC detergent = qHTS Inhibitors of AmpC Beta-Lactamase (assay with detergent); P00811; AmpC hydrolysis of nitrocefin, absorbance 480 nm, 0.01% Triton; Potency, µM (doses to about 114 µM), inactives show top-dose activity change, negative = inhibition, actives largely listed as inhibitors; 0.041% of 370,000 active; AID 485294, 2010;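 further: potency means the concentration at half of the fitted maximal effect; 0% = no-compound wells and -100% = no-enzyme wells; nearly all actives have a fitted effect of over 25% in size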
Target sequence (P00811 whole entry, looked up): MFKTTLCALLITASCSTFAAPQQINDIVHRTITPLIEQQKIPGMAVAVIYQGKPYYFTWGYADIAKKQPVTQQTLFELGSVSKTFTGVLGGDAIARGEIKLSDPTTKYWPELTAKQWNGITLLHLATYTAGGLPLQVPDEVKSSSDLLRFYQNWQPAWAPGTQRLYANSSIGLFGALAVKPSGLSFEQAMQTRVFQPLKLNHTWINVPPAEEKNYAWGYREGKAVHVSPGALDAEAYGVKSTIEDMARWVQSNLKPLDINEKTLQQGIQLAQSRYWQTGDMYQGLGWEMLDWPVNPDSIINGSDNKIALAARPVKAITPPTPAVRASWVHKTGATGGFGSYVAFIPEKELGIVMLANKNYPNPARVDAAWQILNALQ
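AmpC (5.3 nM in the dispensed reagent) in 20 mM phosphate pH 7.0 with 0.01% (detergent screen) or 0.0001% Triton X-100 was preincubated with compounds for 15 min at room temperature. Nitrocefin was then added from an 800 uM solution, and hydrolysis was followed at 480 nm.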
AmpC no deterg = qHTS Inhibitors of AmpC Beta-Lactamase (assay without detergent); 0.52% of 330,000 active; AmpC nitrocefin hydrolysis, absorbance 480 nm, 0.0001% Triton; P00811; Potency, µM (top dose mostly 57.1 µM), for the others: at the top dose activity change, negative = inhibition, usual class: inhibitors;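 further: potency means the concentration at half of the fitted maximal effect; plate controls were no compound for no effect and no enzyme for full effect; nearly all actives have a fitted effect of over 20% in size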
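AmpC (5.3 nM in the dispensed reagent) in 20 mM phosphate pH 7.0 with 0.01% (detergent screen) or 0.0001% Triton X-100 was preincubated with compounds for 15 min at room temperature. Nitrocefin was then added from an 800 uM solution, and hydrolysis was followed at 480 nm.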
AMA1 RON2 block = qHTS for Inhibitors of AMA1-RON; Towards Development of Antimalarial Drug Lead: Primary Screen; AlphaScreen AMA1-biotinylated RON2 peptide binding; Potency, µM (titrated, usually from 58.2 µM), without a hit: at the top dose activity change, negative = inhibition, actives largely listed as inhibitors; 0.2% of 360,000 active;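 further: potency means the concentration at half of the fitted maximal effect; 0% = vehicle wells and -100% = peptide control; nearly all actives have a fitted effect of over 45% in size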
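AMA1 (3D7) with his tag at 25 nM final met compounds first, then biotinylated RON2 peptide at 25 nM; detection used donor plus acceptor beads, 10 µg/mL apiece, read by AlphaScreen after 30 min at room temperature.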
Shiga toxin inh = A qHTS for Small Molecule Inhibitors of Shiga Toxin; Vero cells, Shiga toxin protein synthesis inhibition reporter; AID 2315, 2010; inhibition, % at 38.7 µM; 9.2% of 290,000 active; in the data active means inhibition mostly above about 28%, no sharp cut-off; inactive means mostly below about 43%; further: 0% is about no effect
The depositor's hits bear a star; ? = inconclusive; . = no result given; + = active, no number; [ ] = dose if it differs, or a comment. The sample as a whole holds a higher share of hits than the screen did. Unless noted, the call rests on the fitted dose curve; in most records, active means well fitted curve in the direction sought with a large enough effect; inconclusive means small, poorly fitted or top-dose-only effect, or another doubt; inactive means no such curve, though single readings can be large; an effect the other way counts as inactive or inconclusive.

SMILES	SARS PLpro yeast	CHX counter	AmpC detergent	AmpC no deterg	AMA1 RON2 block	Shiga toxin inh
CN(C)c1ccc(-c2ccccc2)nn1	-2%	32*	4%	-6%	-16%	94*
Cc1ccc(C(=O)N/N=C\c2ccc(-c3ccc(Cl)c(Cl)c3)o2)cn1	-1%	1	-1%	-1%	2%	7
COc1cccc(NC(=O)CNC(=O)c2ccccc2)c1	0%	27*	?	-17%	-5%	77*
O=C(NCCc1csc(-c2ccccc2)n1)c1cccs1	-8%	13*	-14%	-18%	0%	-15
CCN(CC)c1ccc(-c2nc3cnccc3n2C)cc1	?	33*	-12%	-16%	-11%	135*
COc1cc(C(=O)NCC(c2cccs2)N(C)C)cc(Cl)c1OC(C)C (centres undefined)	5%	-3	3%	62%	-1%	-6
COc1cccc(/C=N/NC(=O)N/N=C/c2cccc(OC)c2O)c1O	7%	25*	-13%	-47%	104%	.
C=CCN1C(=O)NC(=O)/C(=C/c2cccn2C)C1=O	-2%	-3	?	76%	-12%	-22
CN(C)C(=O)c1ccc2c3c(cccc13)CC2	0%	-2	4%	-15%	-8%	-4
CCOC(=O)C1(Cc2cccc(Cl)c2)CCCN(C(=O)c2cc(C)[nH]n2)C1 (centres undefined)	11%	-3	-5%	99%	9%	-12
Cc1onc(C(=O)Nc2cccc(C(F)(F)F)c2)c1[N+](=O)[O-]	-7%	27*	3%	-17%	-15%	22
Cc1ccc(Nc2n[nH]c(C)c2[N+](=O)[O-])cc1C	-44%	32*	-2%	-26%	-1%[11.6 µM]	54
COc1ccc(C(=O)c2ccc(CC#N)s2)cc1	5%	24*	0%	?	-5%	68*
O=[N+]([O-])c1cccc(N/N=C/c2cccc3ccccc23)c1	-48%	30*	-12%	-50%	-10%	42*
O=C(NC(=S)NCc1nc2ccccc2[nH]1)c1ccc(F)cc1	-1%	28*	-4%	-49%	59%	37
Cc1nc(-c2cccs2)sc1C(=O)NN	4%	-1	4%	-18%	68%	-15
CCN=C1S/C(=C\c2ccc(-c3cccc(C(=O)O)c3)o2)C(=O)N1CC	-1%	83*	-4%	-14%	-2%	+
COc1ccc([N+](=O)[O-])cc1N(CC(O)CN1CCOCC1)S(=O)(=O)c1ccccc1 (centres undefined)	2%	-2	-1%	19%	-7%	-10
CCc1ccc(OCC(=O)O/N=C(\N)c2ccncc2)c(Br)c1	-14%	46*	2%	1%	2%	85*
N#C/C(=C\c1cn(Cc2ccccc2)c2ccccc12)C(=O)NCc1ccco1	-26%	29*	-4%	-36%	-5%	35
Cc1cccc(C(=O)Oc2ccc(/C=N/O)cc2)c1	-10%	48*	-13%	-15%	17%	45*
COc1ccccc1C(=O)NNC(=O)c1ccccc1	-6%	34*	-9%	-2%	6%	.
O=C(O)c1csc(Cc2ccccc2)n1	-1%	1	-1%	-1%	-11%	-5
Cc1ccc(S(=O)(=O)N2CCOCC2)cc1C(=O)OCC(=O)c1ccc(Br)cc1	1%	.	-1%	-31%	0%	.
Cc1ccc(CNC(=O)C2CC(c3cccc([N+](=O)[O-])c3)=NO2)cc1 (centres undefined)	1%	13	3%	-4%	2%	13
SMILES	SARS PLpro yeast	CHX counter	AmpC detergent	AmpC no deterg	AMA1 RON2 block	Shiga toxin inh
COc1ccc2nc3sc(C(=O)NCCc4ccc(Cl)cc4)cc3cc2c1	.	.	-8%	.	.	.
Cc1c(C(=O)Oc2cccc3cccnc23)cccc1[N+](=O)[O-]	-4%	41*	-2%	1%	64%	171*
C=C(C)C1CC=C(C)/C(=N/NC(=O)COc2cccc(C)c2)C1 (centres undefined)	-5%	8	-3%	-9%	55%	41*
CCOc1ccc(-c2c(C(=O)N/N=C/c3ccc(C)o3)nnn2-c2nonc2N)cc1	-14%	0	-16%	-44%	91%	21
CCOC(=O)C(C)n1cnc2c1c(=O)[nH]c(=O)n2C (centres undefined)	-30%	0	-8%	-23%	11%	13
O=C(Nc1ccc(Cl)cc1Cl)c1cc2ccccc2o1	25%	51*	?	-12%	-12%	57*
Cc1ccccc1C(=O)NCCN1CCOCC1	0%	2	3%	-9%	7%	-3
O=C(Cc1ccc(Cl)cc1)N/N=C1\CCCc2ccccc21	6%	-4	-3%	-25%	11%	29
CCOc1cc(/C=C2/N=C(C)C(C(=O)OC)=C2O)ccc1O	2%	-3	2%	-36%	-5%	-18
O=C(Nc1cccc(NC(=O)c2ccco2)c1)c1ccccc1	-4%	13	3%	-27%	11%	-9
Cc1cccc(NC(=S)N(CCN2CCOCC2)Cc2ccccc2F)c1	-2%	15	?	44%	-21%	-10
Cc1ccc(NC(=O)C(=O)NNC(=O)c2cccs2)cc1	-2%	29*	2%	-33%	81%	38
CC(C)(C)c1ccc(-c2ccc3c(c2)S(=O)(=O)c2ccccc2C3=O)cc1	.	.	.	.	7%	.
CN1CCN(CCCOc2ccc(-c3ccccc3)cc2)CC1	-5%	27*	?	52%	-9%	75*
CCS(=O)(=O)NCCc1csc(-c2ccccc2)n1	-1%	57*	-6%	1%	0%	71*
O=C(COc1ccccc1Cl)Nc1ccccc1OCc1cc(=O)n2ccccc2n1	.	.	16%	.	.	.
CCCCN(C(=O)Cn1nnc2ccccc21)C(C(=O)NCCOC)c1ccccc1 (centres undefined)	1%	-1	-5%	23%	-6%	-5
c1cnn2c(-c3ccc4c(c3)CCO4)cnc2c1	.	.	.	.	18%	.
O=S(=O)(Oc1ccc(Cl)cc1)c1ccccc1	.	21*	.	.	.	21*
COc1ccccc1C(=O)N1CCN(C(=O)Cc2ccccc2)CC1	-3%	-5	2%	-4%	-13%	-3
O=C(CSc1nc(-c2ccccc2)nc2ccccc12)Nc1nccs1	-1%	-3	?	-30%	-9%	3

Screening data from PubChem.
